Experimental data reported in PubChem BioAssay AID1159580 (chemical genetic matrix, 2015).
Several values for one entry are separate records, joined by “and”; a condition that tells them apart may be missing. Equal entries are not always repeated. Screen size: about 5,500 compounds; about 2,000 (36%) were called active. Roughly 18% stayed inconclusive and do not appear here. Rule as the data show it: active = normalized growth mostly below about 0.91 (no sharp cut-off); inconclusive = no clear call, values can overlap the other calls; inactive = mostly above about 0.92. The list shows a part of the results.

Assay: chemical genetic growth profiling, strain panel (AID 1159580);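 also: tested at 20 µM; growth read once vehicle control cultures reached saturation at 30 °C; 1 = growth at the plate median or of vehicle wells; lower values mean less growth of the strain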
Conditions: S. cerevisiae deletion strains, growth OD
[1] = locus YAL013W, strain DEP1, active compounds read low
[2] = locus YDR150W, strain NUM1, active compounds read low
[3] = locus YMR307W, strain GAS1, active compounds read low
[4] = locus YPL055C, strain LGE1, active compounds read low

Measured: normalized growth

C[C@H](NC(=O)/C(C#N)=C/c1ccc(O)c(O)c1)c1ccccc1
inactive: [1] 0.985 | locus YAL040C, strain CLN3, active compounds read low 1.04 | locus YCL061C, strain MRC1 (second series), active compounds read low 0.961 | [2] 0.936 | locus YDR363W, strain ESC2, active compounds read low 0.992 | locus YER002W, strain NOP16, active compounds read low 0.985 | locus YGR229C, strain SMI1, active compounds read low 0.93 | locus YJR075W, strain HOC1, active compounds read low 0.961 | locus YMR263W, strain SAP30, active compounds read low 1 | [3] 1.02 | locus YNL153C, strain GIM3, active compounds read low 0.978 | locus YNL175C, strain NOP13, active compounds read low 0.991 | locus YNL197C, strain WHI3, active compounds read low 0.987 | locus YNL224C, strain SQS1, active compounds read low 1 | locus YOR083W, strain WHI5 (second series), active compounds read low 0.968 | [4] 0.924

O=c1ccc2ccccc2o1
inactive: [1] 1.02 | locus YAL021C, strain ccr4, active compounds read low 1.01 | locus YAL026C, strain drs2, active compounds read low 0.993 | locus YAL030W, strain snc1, active compounds read low 0.99 | locus YBL061C, strain skt5, active compounds read low 0.988 | locus YBR009C, strain hhf1, active compounds read low 0.939 | locus YBR021W, strain FUR4, active compounds read low 1 | locus YBR023C, strain chs3, active compounds read low 0.996 | locus YBR171W, strain sec66, active compounds read low 0.974 | locus YBR229C, strain ROT2, active compounds read low 1.02 | locus YBR231C, strain swc5, active compounds read low 0.964 | locus YBR279W, strain paf1, active compounds read low 0.999 | locus YCL011C, strain gbp2, active compounds read low 0.993 | locus YCL016C, strain dcc1, active compounds read low 1.03 | locus YCL029C, strain bik1, active compounds read low 0.992 | locus YCL069W, strain vba3, active compounds read low 0.98 | locus YCR088W, strain abp1, active compounds read low 0.982 | locus YDL005C, strain med2, active compounds read low 0.976 | locus YDL035C, strain GPR1, active compounds read low 1.01 | locus YDL040C, strain nat1, active compounds read low 0.984 | locus YDL074C, strain BRE1, active compounds read low 1.01 | locus YDL101C, strain DUN1, active compounds read low 1.03 | locus YDL134C, strain PPH21, active compounds read low 1.03 | locus YDL185W, strain tfp1, active compounds read low 0.982 | locus YDL192W, strain arf1, active compounds read low 0.988 | locus YDR001C, strain nth1, active compounds read low 0.978 | locus YDR069C, strain doa4, active compounds read low 0.987 | locus YDR101C, strain arx1, active compounds read low 0.968 | locus YDR137W, strain rgp1, active compounds read low 0.968 | [2] 1 | locus YDR159W, strain sac3, active compounds read low 0.945 | locus YDR162C, strain NBP2, active compounds read low 1.04 | locus YDR195W, strain ref2 0.991 | locus YDR297W, strain sur2, active compounds read low 0.973 | locus YDR318W, strain mcm21, active compounds read low 1.01 | locus YDR334W, strain swr1, active compounds read low 0.926 | locus YDR335W, strain msn5, active compounds read low 0.985 | locus YDR388W, active compounds read low 0.988 | locus YDR392W, strain spt3, active compounds read low 0.956 | locus YDR502C, strain sam2, active compounds read low 0.963 | locus YEL003W, strain gim4, active compounds read low 0.957 | locus YEL037C, strain rad23, active compounds read low 0.977 | locus YEL061C, strain CIN8 (second series), active compounds read low 0.954 | locus YEL061C, strain CIN8, active compounds read low 1.01 | locus YER015W, strain faa2, active compounds read low 0.991 | locus YER016W, strain bim1, active compounds read low 0.986 | locus YER110C, active compounds read low 0.989 | locus YER111C, strain swi4, active compounds read low 0.982 | locus YER155C, strain BEM2 (second series), active compounds read low 0.937 | locus YER155C, strain BEM2, active compounds read low 1.02 | locus YER167W, strain BCK2, active compounds read low 1.02 | locus YFR010W, strain ubp6, active compounds read low 0.93 | locus YGL078C, strain dbp3, active compounds read low 0.992 | locus YGL086W, strain mad1, active compounds read low 0.981 | locus YGL167C, strain pmr1, active compounds read low 0.972 | locus YGL173C, strain kem1, active compounds read low 0.973 | locus YGL227W, strain vid30, active compounds read low 0.969 | locus YGL240W, strain doc1, active compounds read low 0.958 | locus YGL248W, strain PDE1, active compounds read low 1.04 | locus YGL253W, strain hxk2, active compounds read low 1.01 | locus YGR135W, strain pre9, active compounds read low 0.988 | locus YGR252W, strain gcn5, active compounds read low 1.02 | locus YHR013C, strain ard1, active compounds read low 1.05 | locus YHR027C, strain rpn1, active compounds read low 0.975 | locus YHR030C, strain SLT2, active compounds read low 1.02 and 0.992 | locus YHR079C, strain IRE1 (second series), active compounds read low 0.999 | locus YHR079C, strain IRE1, active compounds read low 0.957 | locus YHR094C, strain hxt1, active compounds read low 0.989 | locus YHR129C, strain ARP1, active compounds read low 1.02 | locus YHR142W, strain chs7, active compounds read low 1.03 | locus YHR200W, strain rpn10, active compounds read low 0.978 | locus YIL066C, strain RNR3, active compounds read low 1.02 | locus YIL073C, strain SPO22, active compounds read low 0.985 | locus YIL125W, strain kgd1, active compounds read low 1.01 | locus YIR030C, strain dcg1, active compounds read low 0.992 | locus YJL092W, strain hpr5, active compounds read low 0.996 | locus YJL095W, strain BCK1 (second series), active compounds read low 0.978 | locus YJL095W, strain BCK1, active compounds read low 1.06 and 0.982 | locus YJL115W, strain asf1, active compounds read low 0.972 | locus YJL129C, strain trk1, active compounds read low 0.985 | locus YJL134W, strain LCB3, active compounds read low 1.01 | locus YJL154C, strain vps35, active compounds read low 0.978 | locus YJL164C, strain tpk1, active compounds read low 0.977 | locus YJL166W, strain qcr8, active compounds read low 0.956 | locus YJL168C, strain set2, active compounds read low 0.995 | locus YJL187C, strain SWE1 (second series), active compounds read low 1.02 | locus YJL187C, strain SWE1, active compounds read low 0.982 | locus YJR043C, strain POL32, active compounds read low 1.02 | locus YJR066W, strain TOR1, active compounds read low 0.945 | locus YKL009W, strain mrt4, active compounds read low 1.12 | locus YKL068W, active compounds read low 1.01 | locus YKL085W, strain MDH1 (second series), active compounds read low 1.01 | locus YKL085W, strain MDH1, active compounds read low 1.01 | locus YKL160W, strain elf1, active compounds read low 1.02 | locus YKL190W, strain CNB1, active compounds read low 1.02 | locus YKR001C, strain vps1, active compounds read low 0.979 | locus YKR026C, strain gcn3, active compounds read low 0.972 | locus YKR091W, strain srl3, active compounds read low 0.983 | locus YLL001W, strain dnm1, active compounds read low 0.981 | locus YLL026W, active compounds read low 0.99 | locus YLL041C, strain sdh2, active compounds read low 0.998 | locus YLR027C, strain aat2, active compounds read low 0.993 | locus YLR039C, strain RIC1, active compounds read low 1.03 | locus YLR058C, strain SHM2, active compounds read low 1.03 | locus YLR102C, strain apc9, active compounds read low 0.987 | locus YLR113W, strain HOG1, active compounds read low 0.999 | locus YLR221C, strain rsa3, active compounds read low 0.952 | locus YLR258W, strain gsy2, active compounds read low 1.01 | locus YLR262C, strain YPT6 (second series), active compounds read low 0.965 | locus YLR262C, strain YPT6, active compounds read low 1.03 | locus YLR268W, strain sec22, active compounds read low 0.961 | locus YLR320W, strain mms22, active compounds read low 0.951 | locus YLR330W, strain CHS5, active compounds read low 1.03 | locus YLR342W, strain FKS1 (second series), active compounds read low 1.01 | locus YLR342W, strain FKS1, active compounds read low 1 | locus YLR357W, strain rsc2, active compounds read low 1.04 | locus YLR370C, strain arc18, active compounds read low 1 | locus YLR371W, strain rom2, active compounds read low 0.976 | locus YLR384C, strain iki3, active compounds read low 0.992 | locus YLR418C, strain cdc73, active compounds read low 1.03 | locus YML016C, strain PPZ1, active compounds read low 1.02 | locus YML032C, strain rad52, active compounds read low 0.999 | locus YML120C, strain ndi1, active compounds read low 0.95 | locus YML124C, strain tub3, active compounds read low 0.994 | locus YMR058W, strain fet3, active compounds read low 0.983 | locus YMR078C, strain ctf18, active compounds read low 0.989 | locus YMR125W, strain sto1, active compounds read low 0.998 | locus YMR129W, active compounds read low 0.989 | locus YMR205C, strain PFK2, active compounds read low 0.955 | locus YMR223W, strain ubp8, active compounds read low 1.04 | locus YMR231W, strain pep5, active compounds read low 0.971 | [3] 1.06 | locus YNL067W, strain RPL9B, active compounds read low 1.02 | locus YNL071W, strain lat1, active compounds read low 0.958 | locus YNL183C, strain NPR1, active compounds read low 0.949 | locus YNL209W, strain ssb2, active compounds read low 0.978 | locus YNL233W, strain BNI4, active compounds read low 1.02 | locus YNL248C, strain rpa49, active compounds read low 0.995 | locus YNL250W, strain rad50, active compounds read low 1.01 | locus YNL271C, strain bni1, active compounds read low 0.993 | locus YNL298W, strain CLA4, active compounds read low 0.993 | locus YNL307C, strain MCK1, active compounds read low 0.997 | locus YNL322C, strain KRE1 (second series), active compounds read low 0.98 | locus YNL322C, strain KRE1, active compounds read low 1.02 | locus YNR049C, strain mso1, active compounds read low 0.993 | locus YNR052C, strain pop2, active compounds read low 1.01 | locus YOL012C, strain htz1 1.37 | locus YOL147C, strain pex11, active compounds read low 0.99 | locus YOR001W, strain rrp6, active compounds read low 0.935 | locus YOR061W, strain CKA2, active compounds read low 1.02 | locus YOR069W, strain VPS5, active compounds read low 1.01 | locus YOR070C, strain gyp1, active compounds read low 0.994 | locus YOR080W, strain dia2, active compounds read low 0.981 | locus YOR083W, strain WHI5, active compounds read low 0.972 | locus YOR106W, strain vam3, active compounds read low 0.998 | locus YOR136W, strain idh2, active compounds read low 0.982 | locus YOR144C, strain elg1, active compounds read low 0.99 | locus YOR184W, strain ser1, active compounds read low 0.985 | locus YOR231W, strain MKK1, active compounds read low 0.988 | locus YOR265W, strain rbl2, active compounds read low 0.987 | locus YOR270C, strain vph1, active compounds read low 0.981 | locus YOR290C, strain snf2, active compounds read low 1.01 | locus YOR316C, strain cot1, active compounds read low 1 | locus YPL051W, strain arl3, active compounds read low 1.03 | [4] 1.02 | locus YPL078C, strain atp4, active compounds read low 1.03 | locus YPL106C, strain sse1, active compounds read low 0.988 | locus YPL240C, strain hsp82, active compounds read low 0.983 | locus YPL256C, strain CLN2, active compounds read low 1 | locus YPR119W, strain clb2, active compounds read low 0.992 | locus YPR141C, strain kar3, active compounds read low 0.999 | locus YPR163C, strain tif3, active compounds read low 1 | locus YPR167C, strain met16, active compounds read low 1.03 | strain wtn01, active compounds read low 0.962
